Values joined by “and” are separate entries in the source; they are usually repeats but may differ in a detail not shown here. Equal values may be shown once. Inconclusive results are not listed. Where a structure was tested more than once in an assay, its records may differ in their call. Active and inactive are the calls of the source. The calls were made as follows: active = hit-call score of the fitted dose curve at least 0.9, where 1 is the maximum; inconclusive = response in the unintended direction; inactive = score below 0.9. Peptide text beside a SMILES is read from it.
Assays:
[1] = target: Cellular tumor antigen p53 (Homo sapiens) (UniProt P04637); experiment: TOX21_p53_BLA_p3_ratio: Tox21 HCT-116 p53 Agonism Beta-lactamase Assay, Ratio, Phase 3 (AID 2283596)
Cellular tumor antigen p53 (Homo sapiens), sequence (P04637 whole entry, looked up): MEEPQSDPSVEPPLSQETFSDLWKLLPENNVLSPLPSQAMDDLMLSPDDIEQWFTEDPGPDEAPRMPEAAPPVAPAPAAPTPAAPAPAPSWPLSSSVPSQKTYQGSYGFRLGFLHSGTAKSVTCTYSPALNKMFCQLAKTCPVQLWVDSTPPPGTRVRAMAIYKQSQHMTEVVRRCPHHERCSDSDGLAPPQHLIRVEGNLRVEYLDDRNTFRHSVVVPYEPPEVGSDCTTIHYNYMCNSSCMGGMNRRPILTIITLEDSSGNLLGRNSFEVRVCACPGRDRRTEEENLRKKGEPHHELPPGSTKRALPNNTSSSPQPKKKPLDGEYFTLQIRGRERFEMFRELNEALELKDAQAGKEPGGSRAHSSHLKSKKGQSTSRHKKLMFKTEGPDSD
Summary of the method: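 Cells were seeded at 4000/well, rested 5 h at 37C, then dosed with DMSO compound solutions (217-fold dilution) for 16 h. CCF4-AM substrate was loaded for 2 h at room temperature, and the 460/530 nm emission ratio was fitted for gain of signal versus DMSO.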

[2] = target: Cellular tumor antigen p53 (Homo sapiens) (UniProt P04637); experiment: TOX21_p53_BLA_p5_ratio: Tox21 HCT-116 p53 Agonism Beta-lactamase Assay, Ratio, Phase 5 (AID 2283599)
Summary of the method: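 HCT-116 cells carrying a p53-inducible beta-lactamase reporter were seeded at 4000 cells/well and dosed after 5 h with compound in DMSO (217-fold dilution). After 16 h at 37C, CCF4-AM substrate was added for 2 h, and the 460/530 nm emission ratio was scored as gain-of-signal versus DMSO.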

[3] = TOX21_p53_BLA_p5_viability: Viability Assessment in the Tox21 HCT-116 p53 Agonism Beta-lactamase Assay, Phase 5 (AID 2283600)
Summary of the method: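 Workflow: seed 4000 cells per well, wait 5 h, add compounds (DMSO, 217-fold dilution), incubate 16 h, load CCF4-AM 2 h, add CellTiter-Glo, read luminescence after 30 min.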

[4] = target: Cellular tumor antigen p53 (Homo sapiens) (UniProt P04637); experiment: TOX21_p53_BLA_p4_ratio: Tox21 HCT-116 p53 Agonism Beta-lactamase Assay, Ratio, Phase 4 (AID 2283601)
Summary of the method: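 HCT116 cells carrying an inducible beta-lactamase reporter were plated at 4000 cells/well, rested 5 h, then exposed to compounds in DMSO (217-fold dilution) for 16 h at 37C. CCF4-AM substrate was loaded 2 h at room temperature; 460/530 nm emission ratio scored gain-of-signal versus DMSO.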

[5] = TOX21_p53_BLA_p4_viability: Viability Assessment in the Tox21 HCT-116 p53 Agonism Beta-lactamase Assay, Phase 4 (AID 2283597);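 also: hits lower the luminescence signal meaning cytotoxicity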
Summary of the method: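 Readout: ATP luminescence (CellTiter-Glo), measured 30 min after reagent addition at RT. The reagent followed a 2 h CCF4-AM incubation, and the cells had been exposed to compound for 16 h at 37C.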

Measured: AC50

C=CCNCC=C
inactive: [1] | [2] | [3] | [4]
active: [1] 84.2 µM

C=C(C)C(=O)OCC(O)COc1ccc(C(C)(C)c2ccc(OCC(O)COC(=O)C(=C)C)cc2)cc1 (stereo not drawn)
active: [1] 86.7 µM | [5] 46.1 µM
inactive: all other assays above

C=C[Si](OCCOC)(OCCOC)OCCOC
not listed: [4]
inactive: all other assays above

CC(C)(C)N
inactive: [1] | [5]

CC(=O)c1ccc(S(=O)(=O)NC(=O)NC2CCCCC2)cc1
inactive: all assays above

C=C(C)C1CC=C(C)C(OC(C)=O)C1 (stereo not drawn)
inactive: [1]

C=C(C)C1CC=C(C)CC1 (stereo not drawn)
inactive: all assays above

C=C(C)C(=O)OCCOC(=O)C(=C)C
inactive: all assays above

CC(CCC(=O)O)(c1ccc(O)cc1)c1ccc(O)cc1
inactive: all assays above

CC(=O)OC1CCCCC1C(C)(C)C (stereo not drawn)
inactive: all assays above

CC(CC(C)C)=NO
inactive: [1] | [5] | [2]

CCCCOCCOC(=O)COc1ccc(Cl)cc1Cl
not listed: [4]
inactive: all other assays above

C=CC(C)(O)CC/C=C(\C)CC (stereo not drawn)
inactive: [1] | [5] | [2]

CCCCCCC=O
inactive: all assays above

COc1ccc(C(=O)/C(Br)=C\C(=O)O)cc1
inactive: [3]
active: [1] 14.4 µM and 25.8 µM | [5] 76.7 µM and 44.5 µM | [2] 21 µM and 21.6 µM | [3] 39.1 µM | [4] 60 µM and 27.2 µM

c1ccc(Nc2cccc3ccccc23)cc1
active: [5] 43.6 µM and 82.6 µM | [2] 82.2 µM | [4] 74.3 µM
inactive: [1] | [2] | [3] | [4]

N#CC1(N)CCCCC1
inactive: all assays above

CCCCCOC(=O)CCCCC
inactive: [1] | [5]

CCCSSCCC
inactive: [1]

CCCCOC(=O)C(C)CC (stereo not drawn)
inactive: all assays above

O=C1CCCCCCCCCCCN1
inactive: all assays above

O=C(Cl)c1c(Cl)c(Cl)c(C(=O)Cl)c(Cl)c1Cl
inactive: all assays above

COc1ccc(-c2coc3cc(O)cc(O)c3c2=O)cc1
inactive: all assays above

CCCC/C=C/C=C\C=O
not listed: [4]
inactive: all other assays above

COC(=O)CC(C)CCC=C(C)C (stereo not drawn)
not listed: [4]
inactive: all other assays above

C=C[C@@]1(C)CC(=O)[C@]2(O)[C@@]3(C)[C@@H](O)CCC(C)(C)[C@@H]3[C@H](O)[C@H](OC(C)=O)[C@@]2(C)O1
active: [5] 27.1 µM
inactive: [1] | [5] | [2] | [3] | [4]

CCCCCCCOC(=O)c1ccc(O)cc1
inactive: [1] | [5] | [2] | [3] | [4]
active: [1] 74.5 µM | [5] 51.3 µM | [2] 74.3 µM | [4] 68.3 µM

CCCCOCCOCCOC(C)=O
inactive: all assays above

CC(C)(c1ccccc1)c1ccc(Nc2ccc(C(C)(C)c3ccccc3)cc2)cc1
inactive: all assays above

CN(C)c1ccc2nc3ccc(=[N+](C)C)cc-3sc2c1
active: [1] 34.3 µM | [5] 10.8 µM | [2] 45.7 µM and 13 µM | [4] 41.2 µM and 14.4 µM and 28.4 µM
inactive: [1] | [5] | [2] | [3]

CCCCC/C=C\C/C=C\CCCCCCCC(=O)O
active: [1] 72 µM | [2] 86.3 µM | [3] 80.5 µM
inactive: [1] | [5] | [2] | [3] | [4]

CC1C(C)(C)C2=C(C(=O)CCC2)C1(C)C (stereo not drawn)
not listed: [4]
inactive: all other assays above

CC(C)(O)Cc1ccccc1
not listed: [4]
inactive: all other assays above

C=CC(=O)OCCCCCCOC(=O)C=C
active: [1] 54.4 µM and 63.2 µM | [2] 42.4 µM and 63.2 µM
inactive: all other assays above

CCCCCCOc1ccc(N)cc1
inactive: all assays above

COC(=O)[C@H](Cc1ccccc1)NC(=O)[C@@H](N)CC(=O)O (H-Asp-Phe-OMe)
inactive: all assays above

CCCCCCCC(=O)OCC(COC(=O)CCCCCCC)OC(=O)CCCCCCC
inactive: all assays above

C=CCCCCCCCCO
inactive: all assays above

O=C(OCc1ccccc1)c1ccc(O)cc1
inactive: all assays above

Oc1c(Cl)cc(Cl)c(Cl)c1Cl
inactive: [5] | [3]
active: [1] 17 µM and 27.1 µM | [2] 27 µM and 21.1 µM | [4] 35.5 µM and 18.8 µM

CCCCC1C(=O)N(c2ccccc2)N(c2ccccc2)C1=O
inactive: all assays above

O=C(Nc1ccccc1)c1cc(Cl)ccc1O
inactive: [3] | [4]
active: [1] 4.05 µM | [5] 12.6 µM | [2] 13.7 µM

Cc1noc(NS(=O)(=O)c2ccc(N)cc2)c1C
inactive: all assays above

C=C1C[C@H]2[C@@H]3C=C(C)C4=CC(=O)CC[C@]4(C)[C@H]3CC[C@]2(C)[C@@]1(OC(C)=O)C(C)=O
inactive: all assays above

CCCCC1CCC(=O)O1 (stereo not drawn)
inactive: all assays above

O=C(O[C@@H]1Cc2c(O)cc(O)cc2O[C@@H]1c1cc(O)c(O)c(O)c1)c1cc(O)c(O)c(O)c1
inactive: all assays above

CC(C)(CO)COC(=O)C(C)(C)CO
inactive: all assays above

CCCCNS(=O)(=O)c1ccccc1
inactive: all assays above

O=C(O)/C=C/c1ccccc1
inactive: all assays above

CC1(C)[C@@H]2CC[C@@]1(C)C(=O)C2
inactive: all assays above

CN(C)Cc1cc(CN(C)C)c(O)c(CN(C)C)c1
inactive: all assays above

Oc1ccc(-c2ccccc2)c(Cl)c1
active: [5] 60.8 µM | [4] 76.2 µM
inactive: all other assays above

CCCCCCCCCCCCc1ccc(O)cc1
active: [1] 49.9 µM | [5] 16.3 µM | [2] 52.1 µM | [3] 24 µM | [4] 28.3 µM

CCc1cccc(C)c1N
inactive: all assays above

CC1(C)CCC[C@]2(C)[C@H]3CC(=O)O[C@]3(C)CC[C@@H]12
inactive: all assays above

CCOC(=O)C1=NOC(c2ccccc2)(c2ccccc2)C1
inactive: all assays above

O=S(=O)(O)c1ccc(N=Nc2c(O)ccc3ccccc23)cc1
active: [5] 44 µM
inactive: all other assays above

C=C(C)C(=O)OCCCCCCCCCCCC
inactive: all assays above

Oc1ccc(/C=C/c2cc(O)cc(O)c2)cc1
inactive: all assays above

COc1cc(C)ccc1O
inactive: all assays above

Cc1cccc(C(C)(C)C)c1O
inactive: all assays above

C=C(C)OC(C)=O
inactive: all assays above

CCCCCCCCCCCCCCCCCCOS(=O)(=O)O
active: [1] 86.5 µM
inactive: all other assays above

CC(=O)OC/C=C(/C)CCC=C(C)C
inactive: all assays above

CCCCC(=O)O
inactive: all assays above

C[Si](C)(C)N[Si](C)(C)C
inactive: all assays above

CC(C)c1ccc(O)c(C(C)C)c1
active: [5] 44.7 µM | [4] 81 µM
inactive: all other assays above

CC(C)[N+](C)(CCOC(=O)C1c2ccccc2Oc2ccccc21)C(C)C
inactive: all assays above

CC(=O)OCC=C(C)C
inactive: all assays above

CC(C)=CCl
not listed: [2]
inactive: all other assays above

CC=C(C)C=CC=C(C)C
not listed: [3]
inactive: all other assays above

Clc1cc(Cl)c(Cl)c(Cl)c1Cl
not listed: [2]
inactive: all other assays above

O=C(O)c1ccc2c(c1)C(=O)OC2=O
not listed: [2]
inactive: all other assays above

CCCCNC(=S)NCCCC
not listed: [2]
inactive: all other assays above

C=Cc1ccc(OC(C)=O)cc1
inactive: [1] | [2] | [3]
